The results in this text go back to PubChem BioAssay (EPA / NIEHS).

Each structure is given as a SMILES string. Inconclusive results are not listed. Calls of active or inactive are those of the source. Rule for the calls: active = hit-call score of the fitted dose curve at least 0.9, where 1 is the maximum; inconclusive = response in the unintended direction; inactive = score below 0.9.

This test deals with Estrogen receptor (Homo sapiens) (UniProt P03372). Put plainly: CCTE_Deisenroth_AIME_384WELL_LUC_Inactive: CCTE's 384-well Estrogen Receptor Transactivation Assay without AIME metabolic competence (ERTA luciferase; metabolism negative), Deisenroth Lab (AID 2284038).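 Note: hits raise estrogen receptor luciferase signal so potencies reflect agonists.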 On the procedure: CCTE_Deisenroth_AIME_384WELL (AIME metabolism assay) is a cell-based, single-readout assay that uses VM7Luc4E2, a human mammary gland/breast cell line, with measurements taken at 24 hour after chemical dosing in a 384-well plate.CCTE_Deisenroth_AIME_384WELL_LUC_Inactive is one of four assay components measured or calculated from the CCTE_Deisenroth_AIME_384WELL assay. It is designed to make measurements of luciferase induction, a form of inducible reporter, as detected with bioluminescence signals by luciferase-coupled ATP quantitation technology.CCTE_Deisenroth_AIME_384WELL_LUC_Inactive is a component of the CCTE_Deisenroth_AIME_384WELL assay that measures the effect of retroftting the VM7Luc ERTA assay with the Alginate Immobolization of Metabolic Enzymes (AIME) metabolism method. AIME is optimized to impart phase I hepatic metabolism using phenobarbital/beta-naphthoflavone induced hepatic S9 from male Sprague Dawley rats. Parent chemicals are incubated for 2 hours in the AIME assay prior to transfer to the VM7Luc ERTA assay plate. […] This endpoint evaluates reporter induction in metabolism negative mode. Using a type of inducible reporter in VM7Luc cells, gain-of-signal activity can be used to understand changes in the reporter gene as they relate to xenobiotic metabolism and the gene ESR1. This assay endpoint, CCTE_Deisenroth_AIME_384WELL_LUC_Inactive, was analyzed in the positive analysis fitting direction relative to 17beta-estradiol as the positive control in the ERTA assay. To generalize the intended target to other relatable targets, this assay endpoint is annotated to the nuclear receptor intended target family, where the subfamily is steroidal.
Sequence of Estrogen receptor (Homo sapiens) (P03372 whole entry, looked up): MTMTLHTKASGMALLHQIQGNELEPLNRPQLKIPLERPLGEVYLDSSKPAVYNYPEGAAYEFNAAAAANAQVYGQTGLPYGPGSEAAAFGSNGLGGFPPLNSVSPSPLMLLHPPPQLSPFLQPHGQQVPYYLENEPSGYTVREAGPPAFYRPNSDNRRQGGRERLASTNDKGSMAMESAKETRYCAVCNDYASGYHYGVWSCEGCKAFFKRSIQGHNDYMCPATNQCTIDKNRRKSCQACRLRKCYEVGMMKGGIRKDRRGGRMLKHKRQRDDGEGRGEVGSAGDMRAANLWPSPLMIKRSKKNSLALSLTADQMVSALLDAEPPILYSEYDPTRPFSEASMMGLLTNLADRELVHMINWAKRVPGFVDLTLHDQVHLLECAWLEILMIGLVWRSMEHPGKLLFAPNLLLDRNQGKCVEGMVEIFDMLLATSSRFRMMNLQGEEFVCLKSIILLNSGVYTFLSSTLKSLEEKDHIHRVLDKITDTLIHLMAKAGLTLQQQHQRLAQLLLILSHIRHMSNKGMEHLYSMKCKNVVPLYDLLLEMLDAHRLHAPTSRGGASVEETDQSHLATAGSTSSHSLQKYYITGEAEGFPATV
The AIME procedure consists of a preparative "pre-stamping" step using a barium chloride/poly-L-lysine (PLL) solution followed by "stamping" the lid in alginate-hepatic S9 (metabolism positive) or alginate-water (metabolism negative) to form microspheres. Once stamping is completed, the AIME lids are placed in duplicate microplates (metabolism positive or negative) containing chemical solutions and incubated for two hours to facilitate metabolic reactions. The conditioned medium, containing parent chemical or metabolites, is then transferred to the cell-based VM7Luc Estrogen Receptor Transactivation Assay (ERTA) for 24 hours. A typical experimental design tests a 10-point concentration series (0.002 - 200 uM) for 8 compounds (96-well format)1 or 32 compounds (384-well format)2 in single technical replicate. AIME assay controls include trans-stilbene (bioactivated control) and ethylparaben (bioinactivated control). ERTA assay plate controls include 17-beta estradiol (positive control) and DMSO (solvent control). Experiments typically comprise a minimum of four experimental replicates (n=4).
As for `CNC(=O)Oc1ccccc1OC(C)C`, the compound was called inactive.
For `COP(=O)(OC)OC=C(Cl)Cl`, the outcome was inactive.
Same read-out and setting: next, `CNC(=O)/C=C(\C)OP(=O)(OC)OC`: “inactive”.
`Cc1[nH]c(=O)n(C(C)(C)C)c(=O)c1Cl`: the call was inactive.
A word on the AC50: it is the midpoint of the concentration-response curve, whichever way the signal moves. Take `O=S1OCC2C(CO1)C1(Cl)C(Cl)=C(Cl)C2(Cl)C1(Cl)Cl` (stereo not drawn): the AC50 was 12 µM (active).
As for `CCOC1Oc2ccc(OS(C)(=O)=O)cc2C1(C)C` (stereo not drawn), the outcome was inactive.
Regarding `CCC(C)Nc1c([N+](=O)[O-])cc(C(C)(C)C)cc1[N+](=O)[O-]` (stereo not drawn), the AC50 was 12.4 µM (active).
Turning to `CCc1ccc(C(=O)NN(C(=O)c2cc(C)cc(C)c2)C(C)(C)C)cc1`, the outcome was inactive.
As to `Clc1ccccc1-c1nnc(-c2ccccc2Cl)nn1`, the result was inactive.
Regarding `OCCOc1ccccc1`, the AC50 is 43.5 µM (active).
Turning to `CCCN(CCC)c1c([N+](=O)[O-])cc(C(F)(F)F)cc1[N+](=O)[O-]`, the outcome was inactive.
The same measure, in the same setting: next, `C[C@H]1[C@H](c2ccc(Cl)cc2)SC(=O)N1C(=O)NC1CCCCC1`: “inactive”; `CNC(=O)Oc1cccc(N=CN(C)C)c1`: “inactive”.
